Reference: PubChem BioAssay (NCI)
Compounds without any hit were thinned out: in the full panel of roughly 83,000, 20% have a hit.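 How to read the values: 0–100, growth inhibition (40 = 60% inhibited); 0, no net growth; -100 to 0, cell death (-40 = 40% of starting cells died; -100 = all dead).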 The source made the active and inactive calls. Rule for the calls: active = growth percent below 10; inactive = the rest.

How the values were obtained:
Test in all cases: NCI-60 one-dose screen, 48 h (100 = growth as untreated, 0 = no growth, -100 = all killed)
Details in all cases: 10 µM unless noted
SK-MEL-2 melanoma = test system: SK-MEL-2 melanoma
EKVX NSCLC = test system: EKVX NSCLC
SN12C renal = test system: SN12C renal
UO-31 renal = test system: UO-31 renal
TK-10 renal = test system: TK-10 renal
ACHN renal = test system: ACHN renal
CAKI-1 renal = test system: CAKI-1 renal
A498 renal = test system: A498 renal
CCRF-CEM leukemia = test system: CCRF-CEM leukemia
MOLT-4 leukemia = test system: MOLT-4 leukemia

Measured: growth

CC/C=C\C[C@H](O)C/C=C1/C(=O)C(Cl)=C[C@@H]1C/C=C\CCCC(=O)OC
inactive: CAKI-1 renal 13.2%
active: SK-MEL-2 melanoma -21% | EKVX NSCLC -63.2% | SN12C renal -51.7% | UO-31 renal -94.5% | TK-10 renal -34.2% | ACHN renal -43.6% | A498 renal 1.86% | CCRF-CEM leukemia -3.78% | MOLT-4 leukemia -6.11%

COc1ccc(OC)c(NC(=O)c2cc(S(=O)(=O)N3CCc4ccccc43)ccc2OC)c1
inactive: SK-MEL-2 melanoma 36.4% | EKVX NSCLC 94.9% | SN12C renal 95% | UO-31 renal 42.2% | TK-10 renal 91.9% | ACHN renal 93.3% | CAKI-1 renal 107% | A498 renal 69.8% | CCRF-CEM leukemia 107% | MOLT-4 leukemia 106%

O=c1[nH]c(CN2CCN(c3ccccc3F)CC2)nc2sc3c(c12)CCC3
active: TK-10 renal -3.37%
inactive: SK-MEL-2 melanoma 87.6% | EKVX NSCLC 100% | SN12C renal 99.7% | UO-31 renal 95.2% | ACHN renal 113% | CAKI-1 renal 122% | A498 renal 93% | CCRF-CEM leukemia 100% | MOLT-4 leukemia 99.8%

NC(C(=O)O)C(O)c1ccc(OCc2ccccc2)c(OCc2ccccc2)c1 (configuration not stated)
inactive: SK-MEL-2 melanoma 104% | EKVX NSCLC 104% | SN12C renal 107% | UO-31 renal 92.1% | TK-10 renal 104% | ACHN renal 101% | CAKI-1 renal 93.3% | A498 renal 85.3% | CCRF-CEM leukemia 94.6% | MOLT-4 leukemia 98.9%

Nc1nc(Cl)c2c(ncn2Cc2ccc(CCl)cc2)n1
active: CCRF-CEM leukemia 1.58%
inactive: SK-MEL-2 melanoma 98.6% | EKVX NSCLC 103% | SN12C renal 93.4% | UO-31 renal 70.5% | TK-10 renal 78.9% | ACHN renal 83.3% | CAKI-1 renal 102% | A498 renal 97.3% | MOLT-4 leukemia 103%

CN(C)C/C=C/C(=O)Nc1cc2c(Nc3cccc(Cl)c3F)ncnc2cc1OCCOC(F)F
inactive: SK-MEL-2 melanoma 70.1% | EKVX NSCLC 19.2% | SN12C renal 12.6% | UO-31 renal 16.1% | TK-10 renal 22.4% | CAKI-1 renal 10.1% | CCRF-CEM leukemia 63.1% | MOLT-4 leukemia 38.6%
active: ACHN renal 4.97% | A498 renal -14.5%

CC(Br)C(Br)c1cc2c(cc1Br)OCO2 (configuration not stated)
inactive: SK-MEL-2 melanoma 91.4% | EKVX NSCLC 93.8% | SN12C renal 110% | UO-31 renal 90.7% | TK-10 renal 96.6% | ACHN renal 93.2% | CAKI-1 renal 84% | A498 renal 99.3% | CCRF-CEM leukemia 99.6% | MOLT-4 leukemia 94.7%

O=C(Cc1c(F)cccc1Cl)Nc1ccc(S(=O)(=O)Nc2ncccn2)cc1
inactive: SK-MEL-2 melanoma 73.1% | EKVX NSCLC 100% | SN12C renal 96% | UO-31 renal 42.7% | TK-10 renal 112% | ACHN renal 100% | CAKI-1 renal 91% | A498 renal 98.4% | CCRF-CEM leukemia 61.6% | MOLT-4 leukemia 103%

COc1ncc(-c2ccc3ncnc(Nc4cccc(Cl)c4)c3c2)cc1NS(=O)(=O)C1CC1
inactive: SK-MEL-2 melanoma 36.5% | EKVX NSCLC 12.3% | SN12C renal 31.2% | UO-31 renal 22.5% | ACHN renal 23.9% | CAKI-1 renal 27.8% | A498 renal 15.7% | CCRF-CEM leukemia 33.2%
active: TK-10 renal 1.03% | MOLT-4 leukemia -0.986%

O=C1CCC(=O)N1Cc1ccccc1
inactive: SK-MEL-2 melanoma 95.1% | EKVX NSCLC 97.3% | SN12C renal 104% | UO-31 renal 98.1% | TK-10 renal 92.2% | ACHN renal 101% | CAKI-1 renal 94.2% | A498 renal 85.8% | CCRF-CEM leukemia 108% | MOLT-4 leukemia 101%

ClC1=C(Cl)C(Cl)=C(Cl)C1=Cc1ccc(Cl)cc1Cl
active: SK-MEL-2 melanoma -2.84% | EKVX NSCLC -19.8% | SN12C renal -31.1% | UO-31 renal -81.8% | TK-10 renal -5.11% | ACHN renal -75.7% | CAKI-1 renal -41.2% | A498 renal -89.6% | CCRF-CEM leukemia 3.34% | MOLT-4 leukemia 4.59%

COc1ccc(C2NC3=C(CCCC3)C(C#N)(C#N)C2(C#N)C#N)cc1 (configuration not stated)
active: CCRF-CEM leukemia 7.38% | MOLT-4 leukemia 9.29%
inactive: SK-MEL-2 melanoma 98.8% | EKVX NSCLC 88.2% | SN12C renal 88.7% | UO-31 renal 75.7% | TK-10 renal 79.7% | ACHN renal 37.1% | CAKI-1 renal 78% | A498 renal 111%

O=S(=O)(NCCCNc1cc(-c2cn(-c3ccccc3)nc2-c2cccc(O)c2)ccn1)c1cccc(F)c1
inactive: SK-MEL-2 melanoma 66.3% | EKVX NSCLC 39% | SN12C renal 65.9% | UO-31 renal 35.6% | TK-10 renal 58.9% | ACHN renal 43.7% | CAKI-1 renal 41% | A498 renal 46.6% | CCRF-CEM leukemia 36.3% | MOLT-4 leukemia 31%

CC(C)(C)c1cn2cccc(C(=O)N3CCN(CC(=O)Nc4ccc(Cl)cc4C(=O)c4ccccc4Cl)CC3)c2n1
inactive: SK-MEL-2 melanoma 65.4% | EKVX NSCLC 40.8% | SN12C renal 72.6% | UO-31 renal 47% | TK-10 renal 69% | ACHN renal 44.8% | CAKI-1 renal 67.5% | CCRF-CEM leukemia 27.9% | MOLT-4 leukemia 16.4%
active: A498 renal -0.735%

O=S(=O)(NCCNc1cc(-c2cn(-c3ccccc3)nc2-c2ccccc2)ccn1)c1ccc(F)cc1
inactive: SK-MEL-2 melanoma 108% | EKVX NSCLC 71.3% | SN12C renal 92.8% | UO-31 renal 60.7% | TK-10 renal 114% | ACHN renal 93% | CAKI-1 renal 66.1% | A498 renal 83.8% | CCRF-CEM leukemia 83.4% | MOLT-4 leukemia 70.1%

Cc1ccc2nc(-c3c(N)n[nH]c3CCCO)[nH]c(=O)c2c1
inactive: SK-MEL-2 melanoma 108% | EKVX NSCLC 103% | SN12C renal 104% | UO-31 renal 63.9% | TK-10 renal 109% | ACHN renal 115% | CAKI-1 renal 112% | A498 renal 100% | CCRF-CEM leukemia 91.8% | MOLT-4 leukemia 95.7%

CCCn1c(=S)sc2c(Cl)nc(C)nc21
active: SK-MEL-2 melanoma 1.85%
inactive: EKVX NSCLC 106% | SN12C renal 113% | UO-31 renal 103% | TK-10 renal 137% | ACHN renal 83.1% | CAKI-1 renal 63.8% | A498 renal 98.5% | CCRF-CEM leukemia 72% | MOLT-4 leukemia 116%

O=C(CSc1nc(-c2ccc(Cl)cc2)cn1-c1ccc(Cl)cc1)c1ccc(Br)cc1
inactive: SK-MEL-2 melanoma 87% | EKVX NSCLC 69.1% | SN12C renal 62.6% | UO-31 renal 45.5% | TK-10 renal 93% | ACHN renal 22.4% | CAKI-1 renal 78.7% | A498 renal 93.8% | CCRF-CEM leukemia 92.8% | MOLT-4 leukemia 90.7%

CCCCCCCCCN1C(=O)/C(=c2\sc3n(c2=O)C2C(NN=3)N(CC)C(=O)N2CC)c2ccccc21 (configuration not stated)
inactive: SK-MEL-2 melanoma 76.2% | EKVX NSCLC 69.1% | SN12C renal 66.3% | UO-31 renal 53.4% | TK-10 renal 71.1% | ACHN renal 59% | CAKI-1 renal 34.8% | A498 renal 18.8% | MOLT-4 leukemia 99.7%

CCc1c(C(=O)Nc2ccc3ccccc3c2)[nH]c(C)c1C(C)=O
inactive: SK-MEL-2 melanoma 87.9% | EKVX NSCLC 84.3% | SN12C renal 96.6% | UO-31 renal 86.8% | TK-10 renal 99.8% | ACHN renal 98.6% | CAKI-1 renal 86.4% | A498 renal 80.2% | CCRF-CEM leukemia 96.1% | MOLT-4 leukemia 68.5%

CCC(=O)Nc1ccccc1C#C/C=C\C#Cc1ccccc1SC
inactive: SK-MEL-2 melanoma 28% | EKVX NSCLC 65.6% | SN12C renal 82.1% | UO-31 renal 21.5% | TK-10 renal 71.5% | ACHN renal 77.7% | CAKI-1 renal 70.6% | A498 renal 59.9% | CCRF-CEM leukemia 26.9% | MOLT-4 leukemia 40.7%

COc1ccc(/C=c2\sc3n(c2=O)C2C(NN=3)N(C)C(=O)N2C)cc1 (configuration not stated)
inactive: SK-MEL-2 melanoma 39.6% | EKVX NSCLC 56.7% | SN12C renal 42.3% | UO-31 renal 46.4% | TK-10 renal 54.8% | ACHN renal 45% | CAKI-1 renal 31.5% | MOLT-4 leukemia 26.5%
active: A498 renal -21.3%

CC(C)(C)OC(=O)N1C/C(=C\c2cccs2)C(=O)/C(=C/c2cccs2)C1
inactive: SK-MEL-2 melanoma 95.6% | EKVX NSCLC 99.5% | SN12C renal 93.6% | UO-31 renal 71.4% | TK-10 renal 110% | ACHN renal 97.2% | CAKI-1 renal 67.2% | A498 renal 81.9% | CCRF-CEM leukemia 51.7% | MOLT-4 leukemia 69.4%

COc1ccc2c(c1)NC(=O)CN2c1nc(C)nc2ccccc12
active: A498 renal -4.89%
inactive: SK-MEL-2 melanoma 23.5% | EKVX NSCLC 30.1% | SN12C renal 24.7% | UO-31 renal 26.8% | TK-10 renal 14.8% | ACHN renal 26.9% | CAKI-1 renal 29.3% | CCRF-CEM leukemia 37.2% | MOLT-4 leukemia 23.7%

CCN1C(=O)N(CC)C2C1NN=c1s/c(=C\c3ccccn3)c(=O)n12 (configuration not stated)
inactive: SK-MEL-2 melanoma 39.9% | EKVX NSCLC 61.7% | SN12C renal 40.7% | UO-31 renal 43.8% | TK-10 renal 51.2% | ACHN renal 43.4% | CAKI-1 renal 30.2% | MOLT-4 leukemia 42.5%
active: A498 renal -29.2%

O=C1OC(c2ccccc2)=N/C1=C\c1ccc([N+](=O)[O-])cc1
inactive: SK-MEL-2 melanoma 105% | EKVX NSCLC 99.9% | SN12C renal 100% | UO-31 renal 91.7% | TK-10 renal 97.4% | ACHN renal 102% | CAKI-1 renal 91.5% | A498 renal 87.4% | CCRF-CEM leukemia 114% | MOLT-4 leukemia 102%

Cc1ccc2nc(-c3c(CCCO)noc3N)[nH]c(=O)c2c1
inactive: SK-MEL-2 melanoma 105% | EKVX NSCLC 101% | SN12C renal 111% | UO-31 renal 47% | TK-10 renal 95.5% | ACHN renal 113% | CAKI-1 renal 97.1% | A498 renal 104% | CCRF-CEM leukemia 88.5% | MOLT-4 leukemia 83.7%
